GluA2 TARP mod = modulators of GluA2-stargazin AMPA receptor complexes, primary screen, cell-based, membrane potential dye | HEK293 GluA2+stargazin, membrane potential dye (FDSS), glutamate EC50; hits were called plate by plate, in both directions | calls only at 30 µM | actives 3.5% (n = 40,000);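 active means any of four per-well response measures lying three or more SD from its plate-wide compound average, in either direction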
GIRK2 act = activators of NPY4-receptor-primed GIRK2 channels, summary, cell-based, HEK293, thallium flux; G protein-activated inward rectifier potassium channel 2 (Homo sapiens), P48051; HEK293 GIRK2/NPY4 cells, thallium flux fluorescence; activation (% efficacy), % for hits at 37.5 µM; 34,000 tested, under 10 active; AID 1259324, 2017;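 active means primary screen hit, no activity in plain HEK293 cells, and in GIRK2-only cells above 5% efficacy rising with concentration; inactive means the rest, including fluorescent compounds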;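 further: efficacy is normalized control-subtracted fluorescence 15 s after thallium addition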
Target sequence (P48051 whole entry, looked up): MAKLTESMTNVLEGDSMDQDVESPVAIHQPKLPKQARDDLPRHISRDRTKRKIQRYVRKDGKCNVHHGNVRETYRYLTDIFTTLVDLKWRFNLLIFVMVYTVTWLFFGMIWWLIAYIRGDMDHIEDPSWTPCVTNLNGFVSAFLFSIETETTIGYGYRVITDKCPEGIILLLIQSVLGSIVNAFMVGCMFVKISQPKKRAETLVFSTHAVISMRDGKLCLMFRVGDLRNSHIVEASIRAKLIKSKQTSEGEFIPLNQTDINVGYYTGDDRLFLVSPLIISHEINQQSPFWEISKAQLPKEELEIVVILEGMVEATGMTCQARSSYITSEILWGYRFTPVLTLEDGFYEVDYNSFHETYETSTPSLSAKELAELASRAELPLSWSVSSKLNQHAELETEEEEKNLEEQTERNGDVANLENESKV
Of the large screens only hits and unclear results are named; the others gave an inactive call. The entries come from a sample that favours hits as a whole.

COc1ccc(NC(=O)CN2N=NC3C(=O)N(c4ccc(OC)c(OC)c4)C(=O)C32)c(OC)c1 (configuration not stated)	none (no result: GIRK2 act)
COc1ccc(C(=O)NCCC2=CCCCC2)cc1	none
Cn1c(=O)c2c(nc(N)n2CCCOc2ccccc2)n(C)c1=O	none
O=C1OC2CC1N(C(=O)c1ccc(Cl)s1)C2 (configuration not stated)	none
CCSc1ccc(CC(=O)Nc2nc(-c3ccc(OC)cc3OC)cs2)cc1	none (no result: GIRK2 act)
CC(C(=O)N1CCCC1)c1ccc([N+](=O)[O-])cc1 (configuration not stated)	none (no result: GIRK2 act)
COc1nn(C)cc1C(=O)NCC(=O)Nc1ccc(C#N)cc1	none
CCN(CC)C(=O)CSc1ccnc2c1c(=O)n(C)c(=O)n2C	none
COc1ccc(OC)c(-c2ccc(=O)n(Cc3ccc([N+](=O)[O-])cc3)n2)c1	GluA2 TARP mod active
COc1nn(C)cc1C(=O)NCC(=O)Nc1ccc(F)c(C(F)(F)F)c1	GluA2 TARP mod active
COCCn1c(N2CCN(Cc3ccc(C)cc3)CC2)nc2c1c(=O)[nH]c(=O)n2C	none (no result: GIRK2 act)
O=C(Nc1noc2nc(-c3ccccc3)cc(C(F)(F)F)c12)C1CC1	none (no result: GluA2 TARP mod)
COc1ccc(CCC(=O)N2CCN(c3nccn3-c3cccc(Cl)c3)CC2)cc1	none
O=C(NCCc1ccccc1)N1CCC(c2nnc(C3CC3)o2)CC1	none (no result: GIRK2 act)
O=C(c1ccc(S(=O)(=O)N2CCOCC2)cc1)N(C(=O)N1CCCCC1)c1cccc(Cl)c1	GluA2 TARP mod active
NC(=O)c1ccc(NC(=O)CN2C(=O)c3ccccc3S2(=O)=O)cc1	none
O=C(CN1C(=O)CCC1=O)N1CC(c2nc(-c3ccsc3)no2)C1	none (no result: GluA2 TARP mod)
C=CCN1CC(c2nc3ccccc3n2Cc2ccc(Cl)c(Cl)c2)CC1=O (configuration not stated)	none (no result: GIRK2 act)
O=C(/C=C/c1cccs1)N1CCC(Cn2cnc3ccccc32)CC1	none
Cc1ccc2nc(NC(=O)c3ccc(=O)n(Cc4ccccc4F)c3)sc2c1	none
COC(=O)CSc1nc(-c2ccc(F)cc2)cc(C(F)(F)F)n1	GluA2 TARP mod active (no result: GIRK2 act)
Cc1cccc(Nc2ccc(N3CCN(C(=O)Cc4c[nH]c5ccccc45)CC3)nn2)n1	GluA2 TARP mod active
COc1ccc(CCNC(=O)Nc2ccc3c(c2)N(S(=O)(=O)c2ccccc2)CCC3)cc1	GluA2 TARP mod active (no result: GIRK2 act)
CCn1ccc(C(=O)Nc2sc3c(c2-c2nc4ccccc4s2)CCN(C)C3)n1	GluA2 TARP mod active (no result: GIRK2 act)
O=C(NCC(c1ccco1)N1CCOCC1)C1CC=CCC1 (configuration not stated)	GluA2 TARP mod active
Cc1cccnc1NC(=O)c1ccc(=O)n(Cc2cccc([N+](=O)[O-])c2)c1	GluA2 TARP mod active
COc1ccc(S(=O)(=O)N2CCN=C2SCc2ccccc2F)cc1	GluA2 TARP mod active (no result: GIRK2 act)
O=S(=O)(NCC(O)(c1ccco1)C1CC1)c1cc(F)ccc1F (configuration not stated)	none
COc1cc(N2CCN(S(=O)(=O)c3ccccc3)CC2)nc(OC)n1	none
Cc1ccc(S(=O)(=O)N2CCCCC2CC(=O)NC2CCCCCC2)cc1 (configuration not stated)	GluA2 TARP mod active (no result: GIRK2 act)
Cn1c(=O)c2c(SCC(=O)NC(C)(C)C)ccnc2n(C)c1=O	none
O=C(CC1CCCCN1S(=O)(=O)c1ccccc1)NC1CCCCCC1 (configuration not stated)	GluA2 TARP mod active (no result: GIRK2 act)
O=C(CC1CCCC1)NCCS(=O)(=O)N1CCN(c2ccccn2)CC1	none (no result: GluA2 TARP mod)
CC(C)(C)N1CC(c2nc3ccccc3n2CCOc2ccccc2)CC1=O (configuration not stated)	none (no result: GIRK2 act)
CCc1cccc2sc(N(Cc3ccncc3)C(=O)c3ccc(C#N)cc3)nc12	GluA2 TARP mod active
O=C(/C=C/c1cc2cc3c(cc2nc1Cl)OCO3)C1CC1	GluA2 TARP mod active (no result: GIRK2 act)
CN1CCN(n2c3c(c(SCC(=O)Nc4ccc5c(c4)OCCO5)nc2=O)CCC3)CC1	none
O=C(Nc1ccc([N+](=O)[O-])cc1)C(=O)N1CCC(O)CC1	none (no result: GIRK2 act)
COc1ccc(Br)cc1S(=O)(=O)N1CCCCCC1	GluA2 TARP mod active (no result: GIRK2 act)
NC(=O)CN(c1ccccc1)C1SC(=O)N(c2ccc(F)cc2)C1=O (configuration not stated)	none
Cc1c(C)n2c3c(=O)n(Cc4ccc(F)cc4)c(=O)n(C)c3nc2n1CCCN(C)C	GluA2 TARP mod active
O=C(CSc1ccc(NC(=O)C2CC2)nn1)NC1CCCCC1	none
Cn1cccc(C(=O)NCC(O)Cc2ccccc2)c1=O (configuration not stated)	none
COc1ccc(S(=O)(=O)N2CCN=C2SCc2ccccc2C)cc1	none (no result: GIRK2 act)
COc1ccc(S(=O)(=O)N2CCCCC2CC(=O)NCc2ccc(Cl)cc2)cc1 (configuration not stated)	none (no result: GIRK2 act)
O=C(NCCC1=CCCCC1)C(=O)NCC(c1cccs1)N1CCOCC1 (configuration not stated)	none
COc1ccc2nc(N(CCN3CCOCC3)C(=O)c3ccc([N+](=O)[O-])cc3)sc2c1	none (no result: GIRK2 act)
O=S(=O)(NCC(O)(c1ccco1)C1CC1)c1ccc(F)c(Cl)c1 (configuration not stated)	GluA2 TARP mod active
Cc1ccc(S(=O)(=O)N2CCCCC2CC(=O)NCc2ccccn2)cc1 (configuration not stated)	none
CCc1ccc(-n2nnnc2SC(C)C(=O)Nc2ccccc2OC)cc1 (configuration not stated)	none (no result: GIRK2 act)
COCC(C)NC(=O)C(=O)Nc1nccs1 (configuration not stated)	none (no result: GIRK2 act)
CSc1ccccc1C(=O)N(CCc1ccccc1)Cc1ccccn1	none
CCS(=O)(=O)c1ccc(C(=O)Nc2sc(C(=O)OC)c(C)c2C#N)cc1	GluA2 TARP mod active
O=C(NNC(=O)c1ccc(=O)n(Cc2ccccc2)c1)c1ccc(Cl)cc1	none
O=C(CSCc1ccccc1)Nc1cc(-c2cccs2)nn1CCO	none
COc1ccccc1OCC(=O)Nc1ccc2c(c1)N(C(=O)C(C)(C)C)CC2	GluA2 TARP mod active
O=C(NCC1(O)CCOCC1)C(=O)Nc1ccc2c(c1)OCCO2	none
Cc1ccc(OCC(=O)Nc2nnc(-c3cc(C)nn3C)o2)cc1	none
O=C(NCC(F)(F)F)c1ccc(N2CCC(Cc3ccccc3)CC2)nn1	GluA2 TARP mod active
COc1ccccc1NC(=O)c1ccc(S(=O)(=O)N(C)C2CCCC2)cc1	none (no result: GIRK2 act)
COC(=O)NCC1(c2ccc(OC)cc2)CCCC1	none
CCOc1cccc2sc(NC(=O)c3c(C)cnn3C)nc12	none (no result: GluA2 TARP mod)
COC(=O)c1ccccc1NC(=O)Cn1c(=O)c(CNc2ccccc2)cc2ccc(OC)cc21	none
COc1cccc(NC(=O)Cn2c(=O)c(CNc3ccccc3)cc3ccc(OC)cc32)c1	GluA2 TARP mod active (no result: GIRK2 act)
O=S(=O)(c1ccccc1)c1nc(-c2ccccc2Cl)oc1N1CCCC1	GluA2 TARP mod active
COc1ccc(Cl)cc1C(=O)NCCn1nc(-c2ccncc2)ccc1=O	none (no result: GluA2 TARP mod)
Cc1c(C)n2c3c(=O)n(CCCc4ccccc4)c(=O)n(C)c3nc2n1C(C)C	GluA2 TARP mod active
CCSc1ccccc1C(=O)NCC1(c2ccc(OC)cc2)CCCC1	GluA2 TARP mod active
O=C(Nc1ccc(F)c(F)c1)c1ccc(=O)n(Cc2cccc(Cl)c2)c1	GluA2 TARP mod active
O=c1ccc(-c2ccco2)nn1CCCNS(=O)(=O)c1ccc2c(c1)OCCO2	none
